Screening results as filed in PubChem.
CCT chaperon mod = High-Throughput Screening for Modulators of Cytosolic Chaperonin Activity | activity change, % (test concentration not listed), hits read low | AID 651819, 2012 | purified chaperonin ATPase assay, HTRF ADP detection, 30 min | 360,000 compounds, 0.3% hits; in the data active = activity change below about -30%; also: % is scaled to controls: 0 for no effect and ±100 for the full control effect
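We incubate TRiC, 40 or 20 nM final, with library compounds at 76 uM and 10 uM ATP for 30 min at 37 °C. ADP formed is detected with Transcreener HTRF reagents after 30 min at room temperature.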
TSHR antagonist = Antagonists of the Thyroid Stimulating Hormone Receptor: HTS campaign; TSHR-expressing cells, TSH-stimulated cAMP HTRF, 2 h; active compounds read low; activity change, negative = inhibition, % at 11.5 µM; 330,000 compounds, 0.2% hits; AID 504810, 2011;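 active = activity change below a set negative limit, meaning inhibition stronger than a set level, cut at about -70% in these data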; also: % is scaled to controls: 0 for no effect and ±100 for the full control effect
Target sequence (P16473 whole entry, looked up): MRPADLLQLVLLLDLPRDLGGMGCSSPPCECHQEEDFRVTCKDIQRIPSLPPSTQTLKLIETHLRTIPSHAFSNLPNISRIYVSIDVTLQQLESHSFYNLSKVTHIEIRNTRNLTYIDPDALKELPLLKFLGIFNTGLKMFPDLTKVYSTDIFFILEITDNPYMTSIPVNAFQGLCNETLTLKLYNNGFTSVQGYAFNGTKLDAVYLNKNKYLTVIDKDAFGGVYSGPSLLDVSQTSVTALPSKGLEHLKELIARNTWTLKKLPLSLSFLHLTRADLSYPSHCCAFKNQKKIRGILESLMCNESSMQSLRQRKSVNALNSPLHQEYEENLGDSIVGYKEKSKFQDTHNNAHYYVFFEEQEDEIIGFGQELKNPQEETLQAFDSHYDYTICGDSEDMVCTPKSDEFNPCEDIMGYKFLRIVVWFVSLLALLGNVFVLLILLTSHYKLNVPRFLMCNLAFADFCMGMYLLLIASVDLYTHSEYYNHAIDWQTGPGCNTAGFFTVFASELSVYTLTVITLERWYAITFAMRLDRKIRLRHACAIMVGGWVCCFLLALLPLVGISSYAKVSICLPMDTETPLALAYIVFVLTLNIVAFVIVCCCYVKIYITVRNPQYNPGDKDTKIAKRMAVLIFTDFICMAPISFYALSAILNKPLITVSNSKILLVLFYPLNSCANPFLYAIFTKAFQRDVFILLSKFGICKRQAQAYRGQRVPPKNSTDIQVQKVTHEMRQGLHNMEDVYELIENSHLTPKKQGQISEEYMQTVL
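Cell-based HTRF cAMP assay; TSHR cells + compound, TSH EC80 (4nM final), 2 h, 37 deg C. Lysis with anti-cAMP cryptate and cAMP-d2, 30 min RT, read 665/620 nm.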
pAkt inh = HTS Assay for Inhibitors of Akt Phophorylation: Primary Screen. Neuro2A IGF-stimulated pAkt S473 HTRF, 20 min; active compounds read low. activity change, % for hits at 50 µM. 360,000 compounds, 0.32% hits. AID 651550, 2012; in the data active = activity change below about -80%; also: % is scaled to controls: 0 for no effect and ±100 for the full control effect
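Single-point screen (50 µM final compound) in Neuro2A cells stimulated 20 min with 6 nM IGF at 37 deg C. After lysis, Ser473-phosphorylated Akt read by HTRF (ex 330 nm, em 615/665 nm) as the 665/615 ratio.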
TCR act = Activators of T cell receptors: qHTS campaign. primary human leukocytes, anti-CD3, IL-2 HTRF, 48 h. Potency, µM (top dose mostly 9.22 µM), without a hit: at the top dose activation of IL-2 secretion, hits mostly activators. 330,000 tested, under 10 active; active = well fitted activation curve with a large enough effect; also: % of control where 0% means no effect
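Readout: HTRF IL-2, Eu-cryptate/d2 antibody pair, 320nm excitation, 665nm emission. Stimulus: a-CD3 beads, no co-stimulation. Cells: primary human leukocytes. Exposure: 48 hr with compound.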
Starred values were filed as active, the others as inactive; i = inactive; / = not tested or not shown; [ ] = remark or other dose. Most compounds without a hit are left out; they make up all but 0.74% or so of the library.

SMILES	CCT chaperon mod	TSHR antagonist	pAkt inh	TCR act
COc1ccc2[nH]c3c(N4CC(C)OC(C)C4)ncnc3c2c1 (stereo not given)	-1	-11	i	2%
CCN(CC)C(=O)Cn1cc(C(=O)C(=O)N(C)C2CCN(C)CC2)c2ccccc21	-90*	-7	i	0%
Cc1nc2nc(Cc3ccccc3)[nH]n2c(=O)c1Cc1ccccc1	4	3	i	-5%
CS(=O)(=O)c1ccc(N2CCN(c3ccccn3)CC2)c([N+](=O)[O-])c1	-1	-114*	i	3%
CCOC(=O)c1ccc2c(c1)n(CC)c(/C=C/N(C)c1ccccc1)[n+]2CC	2	-13	i	-4%[46.1 µM]
CC(C)c1ccc(-c2c(C#N)c(N)nc(SCC(=O)N3CCCCC3)c2C#N)cc1	0	1	i	3%
Cn1nccc1C(=O)Nc1ccc2c(c1)OCO2	-55*	-19	i	-4%
CS(=O)(=O)N1N=C(c2ccc3nccnc3c2)CC1c1ccccc1 (stereo not given)	-88*	44	i	4%
Brc1ccc2nc(-c3ccncc3)c(NC3CCCC3)n2c1	-36*	-7	i	-2%
CC(C)CN(C(=O)COC(=O)CNC(=O)c1ccccc1F)c1c(N)n(Cc2ccccc2)c(=O)[nH]c1=O	0	/	i	-1%
CC1C/C(=C/c2ccncc2)C(=O)/C(=C/c2ccncc2)C1 (stereo not given)	-38*	-35	i	-6%
CCOC(=O)C1CCN(C(=O)c2oc3ccc(S(=O)(=O)N4CC(C)CC(C)C4)cc3c2C)CC1 (stereo not given)	1	-10	-82%*	1%
CCCS/C(N)=N/N=C/c1cc(C)ccc1O	0	-16	/	-2%
COc1ccc(C(=O)CSC(=S)N2CCCCC2)cc1	0	/	i	/
O=C(O)c1ccc(NC2=C(Cl)C(=O)c3ccccc3C2=O)cc1	-2	-87*	i	6%
Nc1nc2nc[nH]c2c(=O)[nH]1	-1	-71*	i	-3%
NC(=O)C1CCN(C(=O)Nc2csc3ccccc23)CC1	0	-3	i	1%
O=c1c2ccccc2sc2ccccc12	-35*	/	i	-4%
CC1CCN(Cc2c(C(=O)N/N=C/c3cc(Cl)ccc3O)nnn2-c2nonc2N)CC1	1	-100*	i	-2%
Cc1cc(-c2ccc(N=Nc3c(S(=O)(=O)O)cc4cc(S(=O)(=O)O)cc(N)c4c3O)c(C)c2)ccc1N=Nc1c(S(=O)(=O)O)cc2cc(S(=O)(=O)O)cc(N)c2c1O	/	-155*	/	/
COc1ccc(OC)c(NC(=O)Cn2c(CCC(=O)O)ccc2-c2ccccc2)c1	0	-5	i	-2%[46.1 µM]
Cc1cc(=O)[nH]c(-n2nc(C)c(Oc3ccccc3O)c2C)n1	-2	-4	-110%*	6%
O=C(Nc1cccc(-c2nnco2)c1)c1cccs1	-7	25	i	-2%
CC(=O)c1c(C)[nH]c(C(=O)/C(C#N)=C/c2cccc(C)c2)c1C	-1	-8	i	-1%
Cc1cccc(C)c1NC(=O)N1CCC(C(=O)c2ccc(F)cc2)CC1	-1	-79*	i	2%
SMILES	CCT chaperon mod	TSHR antagonist	pAkt inh	TCR act
C=CCOc1ccc(C[C@H](N)C(=O)NC[C@H]2O[C@@H](n3ccc(N)nc3=O)[C@H](O)[C@@H]2O)cc1	0	/	i	/
Cc1ccc(Sc2c([N+](=O)[O-])ncn2C)cc1	-3	-4	-110%*	8%
O=C(CSc1nnc2ccc(-c3ccccn3)nn12)Nc1cccc(F)c1	-45*	/	i	/
CCCN1CCC(NC(=O)CCc2nnc(-c3ccccc3)o2)CC1	-70*	1	i	4%
CCOC(=O)C1(C)CCCN1C(=O)c1ccc(OC)c(F)c1 (stereo not given)	2	/	i	/
O=C(CSc1ccccn1)Nc1cccc2ccccc12	-11	-116*	i	5%
COc1ccc(NC(=O)C2CC(=O)N(c3ccccc3F)C2)cc1S(=O)(=O)N1CCCCC1 (stereo not given)	1	/	i	/
CCCNC(=O)CN1C(=O)COc2ccc(S(=O)(=O)N3CCCCCC3)cc21	3	-6	i	0%
COc1ccc(-c2nnc(NC(=O)C(C)C)o2)cc1	-39*	-11	i	1%
Cc1nnc(SCc2cccc3ccccc23)s1	0	-10	i	-11%
CCOC(=O)C(=CNc1cccc(C)c1C)C(=O)OCC	-122*	-23	i	9%
CCOC(=O)c1cnn(-c2cc(C)c3ccccc3n2)c1N	2	-27	-133%*	-3%
CC1Cc2ccccc2N1C(=O)CSc1nnc(CSc2ncccn2)n1C (stereo not given)	-1	3	-81%*	/
COc1ccc(-c2nnc(SCC(=O)NCCc3ccccc3)o2)cc1	2	-5	-124%*	-8%[46.1 µM]
COc1ccc(S(=O)(=O)NC2CCCCCC2)cc1C(N)=O	0	-8	i	-9%
c1ccc(-c2nn3c(C4CCCCC4)nnc3s2)cc1	-1	10	-114%*	2%
CC(C)(C)CC(=O)Nc1nnc(C(F)(F)F)s1	-3	-15	i	-1%[46.1 µM]
Cc1nn(C2CCS(=O)(=O)C2)c(C)c1C=O (stereo not given)	-36*	18	i	-1%
CCc1ccc(NS(=O)(=O)c2cc3[nH]c(=O)c(=O)[nH]c3cc2C)cc1	0	-140*	i	-7%
CCOC(=O)CC(=O)c1cc(OC)c(OC)c(OC)c1	1	27	-106%*	1%
O=C(/C=C/c1ccc(OC(F)F)cc1)Nc1cccc(S(=O)(=O)N2CCOCC2)c1	0	-16	i	-8%
CC(NC(=O)Cn1ncc(Cl)c(Cl)c1=O)C12CC3CC(CC(C3)C1)C2 (stereo not given)	-1	-100*	i	8%[46.1 µM]
O=C(CCc1ccccc1)NCCCN1CCOCC1	-31*	5	i	0%
CCC1Sc2ccc(S(=O)(=O)Nc3ccc(OC)c(OC)c3)cc2NC1=O (stereo not given)	-35*	-46	i	-1%
Cc1nnc(NC(=O)CC23CC4CC(CC(C4)C2)C3)s1	-2	-18	i	4%
Cc1ccccc1-n1c(SC2CCOC2=O)nnc1-c1ccncc1 (stereo not given)	1	-10	i	-4%
COc1ccccc1N1CCN(C(=O)CCCN2C(=O)c3cccc4cccc(c34)C2=O)CC1	2	-72*	i	0%[46.1 µM]
COc1ccc(Cl)cc1N1C(=NC(=O)C2CCCO2)SC2CS(=O)(=O)CC21 (stereo not given)	1	6	i	4%
COC(=O)C1C=CC(OC2OC(COC(C)=O)C(OC(C)=O)C(OC(C)=O)C2OC(C)=O)n2c(=O)n(-c3ccccc3)c(=O)n21 (stereo not given)	1	/	i	-19%
CCC1(C)CC(=O)N(c2ccc(C(=O)O)c(O)c2)C1=O (stereo not given)	-2	1	-114%*	2%
